# Source: PubChem BioAssay (National Center for Advancing Translational Sciences (NCATS))
# The list is not random: actives were taken first. Their share in the collection is about 2.4%.
# D2 ag-1: activates the human D2 dopamine receptor. activation, % at 2 µM. HEK293 T-REx D2 cells, calcium flux agonist mode. actives 0.53% (n = 340,000);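 active = activation over 3 SD above normal in the single-dose calcium agonist read, cut at about 30% in these data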
#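 Agonism scored from kinetic calcium signal (1 read/sec, 180 s) following compound pin transfer, after a 10 s baseline. Cells: HEK293 Trex line expressing inducible D2 receptor coupled to calcium, dye-loaded after overnight culture at 30 C.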
# D2 ag-2: human D2 receptor agonism in beta-arrestin assay; P14416; DiscoveRx PathHunter D2 beta-arrestin, luminescence, 90 min; 100% = 57 uM dopamine signal; activation, % (no concentration beside the values); actives 0.084% (n = 360,000); in the data active = activation above about 40%; inconclusive = between about 15% and that limit
#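 DiscoveRx PathHunter D2 beta-arrestin cells (2,100/well) attached overnight, then compound-stimulated 90 min at 37 C in HBSS/10 mM HEPES/0.1% Tween-20 buffer; beta-galactosidase complementation read by luminescence after 1 h at ambient temperature. Dopamine 57 uM final (EC100) as control.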
# D2 antag: antagonists of human D2 dopamine receptor | actives 2% (n = 340,000) | inhibition, % at 10 µM | P14416 | AID 485344 | HEK293 TREx D2 cells, calcium flux, dopamine EC80; in the data active = inhibition above about 30%; inactive = below that, where a call was filed
#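 Tetracycline-induced HEK293 TREx cells expressing D2 receptor forced-coupled to calcium signalling, loaded with no-wash calcium dye. Compounds added and calcium flux read 180 s, then dopamine added at EC80 and read a further 180 s.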
# D2 PAM-1: positively modulates the human D2 dopamine receptor allosterically | potentiation, % at 10 µM | AID 485347 | actives 0.34% (n = 340,000) | HEK293 T-REx D2, calcium flux, EC20 dopamine potentiation | P14416;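 active = potentiation over 3 SD above the plate norm, cut at about 30% in these data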
#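 Tetracycline-induced HEK293 T-REx cells force-coupled to calcium signalling expressed D2; compounds were pin-added after a 10 s baseline, read kinetically 180 s, then an EC20 dopamine challenge followed with a further 180 s calcium read.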
# D2 PAM-2: potentiates the human D2 dopamine receptor allosterically; P14416; DiscoveRx D2 beta-arrestin cells, luminescence, 90 min; 100% = 57 uM dopamine signal; potentiation, % (test concentration not listed); actives 0.23% (n = 360,000); in the data active = potentiation above about 50%; inconclusive = mostly about 30% to 49%
#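 PathHunter beta-arrestin assay in DiscoveRx D2 cells. Compounds were added with an EC20 of dopamine (50 nM final) for 90 min at 37 deg C. Luminescence was read 1 h after detection reagent, with 57 uM dopamine as the EC100 control.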
# D3 arrestin ag: activates human D3 dopamine receptor beta-arrestin recruitment. shares compounds with D2 ag-1. DiscoveRx D3 beta-arrestin cells, luminescence, 90 min. Potency, µM (top dose mostly 76.9 µM), usual class: activators. actives 4% (n = 2,300). AID 720506; note: nearly all actives have a fitted effect of over 70% in size
# Target sequence (P35462 whole entry, looked up): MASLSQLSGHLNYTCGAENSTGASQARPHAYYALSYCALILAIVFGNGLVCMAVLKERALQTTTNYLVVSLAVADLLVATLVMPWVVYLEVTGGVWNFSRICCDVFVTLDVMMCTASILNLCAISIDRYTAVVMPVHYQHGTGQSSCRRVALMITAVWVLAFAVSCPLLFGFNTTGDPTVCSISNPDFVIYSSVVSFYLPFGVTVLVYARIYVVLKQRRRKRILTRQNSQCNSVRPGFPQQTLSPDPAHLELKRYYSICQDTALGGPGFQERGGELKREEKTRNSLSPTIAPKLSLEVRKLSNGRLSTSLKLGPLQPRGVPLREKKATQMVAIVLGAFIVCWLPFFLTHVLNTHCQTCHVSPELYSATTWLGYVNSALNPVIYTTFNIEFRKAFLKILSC
# D2 ag-3: activates human D2 dopamine receptor in D3 counterscreen | shares compounds with D2 ag-1 | DiscoveRx PathHunter D2 beta-arrestin, luminescence, 90 min; response scale: percent relative to full dopamine signal | Potency, µM (top dose mostly 76.9 µM), most hits filed as activators | actives 5.9% (n = 2,300) | AID 720507; note: nearly all actives have a fitted effect of over 70% in size
# A number is an active result; n = inactive; u = inconclusive; x = no result shown. Unless noted, calls come from the whole dose curve; as a rule, active = well fitted activation curve with a large enough effect; inconclusive = small, poorly fitted or top-dose-only effect; inactive = flat fitted curve, though single readings scatter.
SMILES,D2 ag-1,D2 ag-2,D2 antag,D2 PAM-1,D2 PAM-2,D3 arrestin ag,D2 ag-3
O=[N+]([O-])c1ccc(CN2CCN(c3ncccn3)CC2)cc1,83,49,85,n,u,u,18µM
CCOc1ccc(CCNC(=O)c2ccc(-c3nc(COc4ccc(C)cc4)c(C)o3)cc2)cc1,n,x,x,n,x,x,x
Cc1ccc(S(=O)(=O)N2CCOCC2)cc1NC(=O)CNCc1ccccn1,52,u,33,n,n,7.9µM,u
CN(C)c1ccc2c3c(cccc13)C(=O)N(c1ccccc1)C2=O,n,x,n,n,x,x,x
O=[N+]([O-])c1cc(/C=N/N/C(=N/c2ccccn2)c2ccccn2)ccc1O,n,n,n,n,n,n,n
OCCC1CN(C2CCN(c3ccccc3F)CC2)CCN1Cc1ccccc1 (centres undefined),n,n,n,n,n,n,n
CCCCN1C(=O)C(O)=C(C(C)=O)C1c1ccccc1 (centres undefined),n,n,n,n,n,x,x
O=C(Nc1ccc(Cl)c(C(F)(F)F)c1)C(Cc1ccccc1)NS(=O)(=O)c1cccc2nsnc12 (centres undefined),n,x,x,n,x,x,x
CCOc1ccc(/C=N/NC(=O)c2ccc(O)cc2)cc1CN1CC2CC(C1)c1cccc(=O)n1C2 (centres undefined),x,n,x,n,n,n,n
Cc1cccc(-c2nc(SCC(=O)Nc3cccc(C(F)(F)F)c3)n3[nH]c(=O)cc3n2)c1,n,x,x,x,x,x,x
O=c1n(CCCN2CCN(c3cccc(Cl)c3)CC2)nc2ccccn12,41,n,52,n,n,n,n
COc1ccc(CC(C)N2CCN(Cc3ccccc3)CC2)c(OC)c1 (centres undefined),59.4,n,83.0,n,n,n,n
COc1ccccc1NC(=O)C(C)OC(=O)C(C)SCC(=O)Nc1ccc(C)cc1 (centres undefined),n,n,n,n,n,n,n
Cc1ccc(S(=O)(=O)NCCC(=O)Nc2ccc(C)cc2C(=O)c2ccccc2)cc1,n,n,n,n,n,n,n
O=[N+]([O-])c1ccccc1CN1CCN(c2ncccn2)CC1,47,n,n,n,n,n,n
Cc1nnc(N2C(=O)C(O)=C(C(=O)c3ccco3)C2c2ccc(F)cc2)s1 (centres undefined),n,n,n,n,n,n,n
Cc1c(C(=O)N(C)C)sc2c1c(=O)n(-c1ccc(Cl)c(Cl)c1)c(=O)n2CC(=O)N1CCCCC1C (centres undefined),n,x,x,n,x,x,x
OC1(Cc2cc(-c3ccccc3)no2)CCN(CCCc2ccccc2)CC1,46,n,73,n,n,u,n
Cc1ccc(CNC(=O)CCn2cc(-c3ccc(F)cc3)nc2-c2ccncc2)cc1,n,n,n,n,n,x,x
CN1CCN(c2ccc(NC(=O)c3ccc(Br)o3)cc2)CC1,n,n,n,n,n,x,x
CCC(C)(C)C1CCC2(CC1)NC(=O)N(CC(=O)N(C)Cc1ccc3c(c1)OCCO3)C2=O (centres undefined),n,n,n,n,n,n,n
CC1(C)CC(=O)C=C(c2ccc3ccccc3c2)C1,x,n,x,n,n,n,n
Cc1ccc(C)c(CN2CCN(c3ncccn3)CC2)c1,75,53,60,n,n,n,u
COc1ccc(C(=O)Nc2ccc(Cl)c(Cl)c2)c(OC)n1,n,n,n,n,n,x,x
O=C(NCc1cccnc1)c1nn(-c2ccc(F)cc2)nc1CO,n,x,x,n,x,x,x
c1ccc(CCN2CN(CCCN3CCOCC3)c3nc4ccccc4n3C2)cc1,56,n,n,n,n,n,n
CC1CN(CCn2cnc3c(N)ncnc32)CC(C)O1 (centres undefined),n,n,46,n,n,n,n
COc1cccc(Cn2c(C)c(CNCc3ccccc3Cl)c(C(=O)O)c2C)c1,n,x,x,n,x,x,x
Cc1ccc(C)c(NS(=O)(=O)c2ccc(-c3ccc(=O)[nH]n3)o2)c1,44,n,n,n,n,n,n
